Experimental data published in ChEMBL document CHEMBL3433997, “St. Jude Leishmania screening dataset” (2016).
Values joined by “and” are separate entries in the source; they are usually repeats but may differ in a detail not shown here. Identical values can stand only once.

Biological target: Glucose transporter (Leishmania mexicana) (UniProt O61059)
Assay: ST_JUDE_LEISH: Cytotoxicity at 2uM final concentration against transgenic Leishmania Mexicana promastigotes LmGT2 that are glucose transport deficient and complemented with the L. Mexicana glucose transporter 2. Activity is measured by DNA content using SYBR green in vitro
Type: functional

First: COc1cc(C(=O)NC2CC(C)(C)N(C)C(C)(C)C2)ccc1-c1cc2cc(Cl)c(Cl)cc2[nH]1
Second: COc1cc(C(=O)NC2CCN(Cc3ccccc3)CC2)ccc1-c1nc2c(Cl)cc(C(F)(F)F)cc2[nH]1
The inhibition of the first is lower: 2.48% for the first, 3.49% for the second.

First: O=C1c2ccccc2-n2c1nc1ccccc1c2=O
Second: COc1cc2nccc(Nc3cccc(Oc4ccccc4)c3)c2cc1OC
The inhibition of the first is lower: -3.28% for the first, 9.3% for the second.

First: CCC(C)NS(=O)(=O)c1ccc2nc(Nc3cccc(SC)c3)n(C(C)C(C)C)c2c1 (stereo not given)
Second: COc1ccc(NC(=O)[C@H](CC(C)C)Nc2cc(C)nc(NCc3cccc(C)c3)n2)cc1
The inhibition of the first is lower: 3.8% for the first, 7.22% for the second.

First: C#CCN(Cc1ccc2[nH]c(N)nc(=O)c2c1)c1ccc(C(=O)N[C@@H](CCC(=O)O)C(=O)O)cc1
Second: COc1ccc(-c2cc(C(=O)N[C@@H](Cc3ccccc3)C(=O)NCCN3CCCCC3)ccc2O)cc1
The inhibition of the first is lower: 3.66% for the first, 4.04% for the second.

Going from `COc1ccc2nccc([C@@H](O)CN3CCC(NC(=O)C(c4ccsc4)N4CCN(c5ccccc5OC)CC4)CC3)c2c1` (stereo not given in full) to `COc1ccc(CN2CCCN(Cc3cccc(C(=O)Nc4ccc(C)c(F)c4)c3)CC2)cc1`, the inhibition rises from 0.49% to 1.49%.

First: CCCCCCn1c(Sc2ccc(C#N)c([N+](=O)[O-])c2)nnc1-c1ccc(Cl)cc1
Second: CCc1ccc(-c2nc3cc(NC(=O)c4ccc([N+](=O)[O-])o4)ccc3o2)cc1
The inhibition of the first is higher: 2.57% for the first, 0.78% for the second.

First: Cc1nnsc1C(=O)Nc1ccc(-c2cccc(-c3nc4cc(F)ccc4[nH]3)c2)cc1
Second: C[C@H](NC(=O)C1CCCC1)C(=O)Nc1ccc(-c2ccc(-c3nc4cc(C(F)(F)F)ccc4[nH]3)cc2)cc1
The inhibition of the first is lower: -2.69% for the first, -1.28% for the second.

First: O=C(NCc1ccccc1)c1ncn(CCCN2CCC(N3CCCC3)CC2)c1-c1ccc(Cl)c(Cl)c1
Second: CCCCNC(=O)C1CCCN(C(=O)c2ccc(O)c(-c3ccc(Cl)c(Cl)c3)c2)C1 (stereo not given)
The inhibition of the first is lower: -1.08% for the first, 0.69% for the second.

Compared with `CCC(=O)Nc1ccc(C(O)CN2CCC3(C=Cc4ccccc4O3)CC2)cc1` (stereo not given), `CN(C)c1ccc(-c2ccc(C(=O)NC3CCN(Cc4cccc(C(F)(F)F)c4)CC3)s2)cc1` is higher in inhibition: 1.63% for the first, 3.55% for the second.

First: CCCCC([C@@H](Cc1ccc2ccccc2c1)C(=O)N[C@H](C(=O)NC)C(C)(C)C)N(O)C=O (stereo not given in full)
Second: CCCCc1cc(NCc2ccncc2)nc(Nc2ccc(OC)cc2)n1
The inhibition of the first is lower: 2.89% for the first, 3.3% for the second.

Compared with `N#Cc1ccc(C=CC(=O)NC2CCC(CCN3CCc4ccc(-c5cnccn5)cc4CC3)CC2)cc1` (stereo not given), `O=C(/C=C/c1ccc(Cl)c(Cl)c1)NCCCCCN1CCN(C(=O)Nc2ccc(Cl)c(C(F)(F)F)c2)CC1` is lower in inhibition: 0.59% for the first, -1.28% for the second.

Going from `CN(C)CCNC(=O)c1ccc2c(c1)n(C1CCN(S(=O)(=O)c3ccc(-c4ccccc4)cc3)CC1)c(=O)n2CC1CCCCC1` to `OC1CCCN(Cc2ccc(-c3ccc(-c4nc5ccccc5[nH]4)cc3)cc2)C1` (stereo not given), the inhibition rises from -1.74% to 5.37%.

Compared with `CC(=O)Nc1ccc(OCCCN(Cc2ccccc2C(F)(F)F)c2ccc(C(F)(F)F)c(C#N)c2)c(Cl)c1`, `FC(F)(F)c1ccccc1OCc1cc(-c2ccncc2)c(COc2ccccc2C(F)(F)F)cc1C1=CCNCC1` is higher in inhibition: 1.94% for the first, 2.81% for the second.

First: COc1cc(OC)cc(-c2nn(-c3ccc([N+](=O)[O-])cc3Cl)c(=S)n2CC2CCCO2)c1 (stereo not given)
Second: CN1c2ccc([N+](=O)[O-])cc2C(C)(C)C12C=Cc1cc(Br)cc([N+](=O)[O-])c1O2 (stereo not given)
The inhibition of the first is higher: 2.53% for the first, -0.71% for the second.

Compared with `C#CCNCc1ccc(-c2ccc(-c3nc4cc(C(F)(F)F)ccc4[nH]3)s2)cc1`, `Oc1ccc(CCNc2nc(NCc3ccccc3-c3ccc(C(F)(F)F)cc3)nc(NC3CCNCC3)n2)cc1` is higher in inhibition: -1.09% for the first, 0.66% for the second.

First: Cc1cnc(N2CCN(CCCN3CCCC3)CC2)nc1Oc1ccc(-n2ccnc2)cc1
Second: O=C(/C=C/c1ccc(Cl)c(Cl)c1)NCCCCCN1CCCC(C(=O)Nc2ccc(Cl)c(Cl)c2)C1 (stereo not given)
The inhibition of the first is higher: 3.96% for the first, -0.96% for the second.

`CCCc1cc(NCC)nc(Nc2ccc(C)cc2)n1` and `OC(CNc1ccnc(Nc2cccc(Cl)c2)n1)c1cccc(C(F)(F)F)c1` (stereo not given) are the same in inhibition: 4.06% for the first, 4.06% for the second.

Going from `CC(C)c1cc2c(ccc3nc(N)nc(N)c32)o1` to `CCCc1cccc(OC)c1OCCCON1C(N)=NC(N)=NC1(C)C`, the inhibition falls from 2.93% to 0.81%.

Going from `CC1(C)NC(N)=NC(=N)N1OCCc1ccccc1` to `COc1ccc2c(=NN=C(C)c3ccccn3)cc(C)[nH]c2c1`, the inhibition rises from 0.66% to 4.08%.

`Clc1ccc(Sc2cncnc2N2CCOCC2)cc1` showed an inhibition of -0.01%.

For `O=C(Nc1ccc(Cn2ncc(N3CCCNCC3)c(Cl)c2=O)cc1)Nc1ccc(-c2ccccc2)cc1`, the inhibition was -4.66% and 1.38%.
